Measurements: PubChem BioAssay (NCATS)
Several values for one entry are separate records, joined by “and”; a condition that tells them apart may be missing. Equal entries are not always repeated. Records with an inconclusive call do not appear. Some compounds were tested as several samples or in several runs, with calls that do not always agree. Activity calls are given as the source filed them. Unless noted, the call rests on the fitted dose curve; in most records, active means well fitted inhibition curve with a large enough effect; inconclusive means small, poorly fitted or top-dose-only effect; inactive means flat fitted curve, though single readings scatter.

experiment: P-glycoprotein substrates identified in KB-8-5-11 adenocarcinoma cell line, qHTS therapeutic library screen (AID 1346987); settings: KB-8-5-11 (P-gp overexpressing) viability, CellTiter-Glo, 72 h; series mostly up to 44.5 µM; activity change, negative = cytotoxicity: at the top concentration; further: nearly all actives have a fitted effect of over 65% in size
Outline: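 Luminescence from CellTiter-Glo, read 5 min after addition, quantified survival of KB-8-5-11 (P-gp-overexpressing) cells exposed to compounds for 72 h. AC50 was derived from concentration-response curves.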
On the % scale 0 is the no-effect control and ±100 the full control effect; potency means the concentration at half of the fitted maximal effect.

SMILES | Potency | activity change, negative = cytotoxicity | outcome
Cc1cc(C(C)(C)C)c(O)c(C)c1CC1=NCCN1 | inactive |  | 
NS(=O)(=O)c1cc2c(cc1Cl)NCNS2(=O)=O | inactive |  | 
NC(=O)NO | inactive and 1.66 µM (active) |  | 
CN(C)c1nc(N(C)C)nc(N(C)C)n1 | inactive |  | 
CCOC(=O)c1ncn2c1CN(C)C(=O)c1cc(F)ccc1-2 |  | 8.12% (inactive) | 
CCCCc1oc2ccccc2c1C(=O)c1cc(I)c(OCCN(CC)CC)c(I)c1 |  | -29.6% (inactive) | 
Cc1ccc(C(=O)Nc2ccc(S(=O)(=O)O)c3cc(S(=O)(=O)O)cc(S(=O)(=O)O)c23)cc1NC(=O)c1cccc(NC(=O)Nc2cccc(C(=O)Nc3cc(C(=O)Nc4ccc(S(=O)(=O)O)c5cc(S(=O)(=O)O)cc(S(=O)(=O)O)c45)ccc3C)c2)c1 |  | 1.04% (inactive) | 
COc1ccccc1OCC(O)CN1CCN(CC(=O)Nc2c(C)cccc2C)CC1 (stereo not drawn) |  | 4.87% (inactive) | 
NC(=O)OCC(COC(N)=O)c1ccccc1 |  | 8.23% (inactive) | 
CCN1CCCC1CNC(=O)c1cc(S(=O)(=O)CC)c(N)cc1OC (stereo not drawn) |  |  | inactive
Cc1ccccc1N1C(=O)c2cc(S(N)(=O)=O)c(Cl)cc2NC1C (stereo not drawn) | inactive |  | 
Cn1cnc2c1c(=O)[nH]c(=O)n2C | inactive and 16.6 µM (active) |  | 
CC(C)Cc1ccc(C(C)C(=O)O)cc1 (stereo not drawn) | inactive |  | 
COc1ccc(C2CNC(=O)C2)cc1OC1CCCC1 (stereo not drawn) | inactive |  | 
CCC1(c2ccccc2)C(=O)NCNC1=O |  |  | inactive
COc1ccc2c(c1)c(CC(=O)O)c(C)n2C(=O)c1ccc(Cl)cc1 | inactive |  | 
CNCCCC12CCC(c3ccccc31)c1ccccc12 | 20.9 µM (active) |  | 

SMILES | Potency | activity change, negative = cytotoxicity | outcome
C[C@H]1c2cccc(O)c2C(O)=C2C(=O)[C@]3(O)C(O)=C(C(N)=O)C(=O)[C@@H](N(C)C)[C@@H]3[C@@H](O)[C@@H]21 | inactive |  | 
C[C@](N)(Cc1ccc(O)c(O)c1)C(=O)O | inactive |  | 
Nc1nc2c(ncn2COC(CO)CO)c(=O)[nH]1 | inactive and 16.6 µM (active) |  | 
NCCCCCC(=O)O | inactive |  | 
CN1C2CCC1CC(OC(=O)C(CO)c1ccccc1)C2 (stereo not drawn) |  | 9.97% (inactive) | 
COc1cc2c(c(OC)c1OC)-c1ccc(OC)c(=O)cc1[C@@H](NC(C)=O)CC2 | 23.1 µM (active) and 132 nM (active) |  | 
CN(C)C(=O)C(CCN1CCC(O)(c2ccc(Cl)cc2)CC1)(c1ccccc1)c1ccccc1 | 18.7 µM (active) |  | 
O=C(c1ccc(F)cc1)C1CCN(CCn2c(=O)[nH]c3ccccc3c2=O)CC1 | inactive |  | 
Cn1c(=O)c2[nH]cnc2n(C)c1=O | inactive |  | 
CN1C(C(=O)Nc2ccccn2)=C(O)c2ccccc2S1(=O)=O | inactive |  | 
Cc1cc(C(C)(C)C)cc(C)c1CC1=NCCN1 | inactive |  | 
COC(=O)Nc1nc2ccc(C(=O)c3cccs3)cc2[nH]1 | 6.6 nM (active) and 326 nM (active) |  | 
N[C@@H](Cc1c[nH]c2ccc(O)cc12)C(=O)O | inactive |  | 
NCCS(=O)(=O)O |  | -3.12% (inactive) | 
CCOC(=O)C(C)(C)Oc1ccc(Cl)cc1 | inactive |  | 
COc1cc2nc(N3CCN(C(=O)c4ccco4)CC3)nc(N)c2cc1OC |  | -20.8% (inactive) | 
CCc1cccc2c3c([nH]c12)C(CC)(CC(=O)O)OCC3 (stereo not drawn) | inactive |  | 

experiment: Natriuretic polypeptide receptor (hNpr1) antagonism - Pilot counterscreen GloSensor control cell line (AID 1347045; calls by dose curve); settings: HEK293 cGMP GloSensor cells, SNP-stimulated luminescence, 20 min; series mostly up to 38.3 µM; activity change, negative = inhibition: at the top concentration
Outline: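 Cells were first seeded and incubated overnight at 37C, then loaded with 2% GloSensor substrate for 2 h. Compounds were added for 30 min at room temperature, followed by a baseline read, 50 uM SNP and a final read after 20 min.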

SMILES | activity change, negative = inhibition | Potency
Cc1cc(C(C)(C)C)c(O)c(C)c1CC1=NCCN1 | -3.52% (inactive) | 
NS(=O)(=O)c1cc2c(cc1Cl)NCNS2(=O)=O | 1.46% (inactive) | 
NC(=O)NO | -1.25% (inactive) | 
CN(C)c1nc(N(C)C)nc(N(C)C)n1 | -12.4% (inactive) | 
CCOC(=O)c1ncn2c1CN(C)C(=O)c1cc(F)ccc1-2 | -0.579% (inactive) | 
CCCCc1oc2ccccc2c1C(=O)c1cc(I)c(OCCN(CC)CC)c(I)c1 | 24.7% (inactive) | 
Cc1ccc(C(=O)Nc2ccc(S(=O)(=O)O)c3cc(S(=O)(=O)O)cc(S(=O)(=O)O)c23)cc1NC(=O)c1cccc(NC(=O)Nc2cccc(C(=O)Nc3cc(C(=O)Nc4ccc(S(=O)(=O)O)c5cc(S(=O)(=O)O)cc(S(=O)(=O)O)c45)ccc3C)c2)c1 | -1.32% (inactive) | 
COc1ccccc1OCC(O)CN1CCN(CC(=O)Nc2c(C)cccc2C)CC1 (stereo not drawn) | -0.591% (inactive) | 
NC(=O)OCC(COC(N)=O)c1ccccc1 | -0.533% (inactive) | 
CCN1CCCC1CNC(=O)c1cc(S(=O)(=O)CC)c(N)cc1OC (stereo not drawn) | 2.52% (inactive) | 
Cc1ccccc1N1C(=O)c2cc(S(N)(=O)=O)c(Cl)cc2NC1C (stereo not drawn) | -0.409% (inactive) | 
Cn1cnc2c1c(=O)[nH]c(=O)n2C | -3.05% (inactive) | 
CC(C)Cc1ccc(C(C)C(=O)O)cc1 (stereo not drawn) | -6.4% (inactive) | 
COc1ccc(C2CNC(=O)C2)cc1OC1CCCC1 (stereo not drawn) | 4.81% (inactive) | 
CCC1(c2ccccc2)C(=O)NCNC1=O | -0.266% (inactive) | 
COc1ccc2c(c1)c(CC(=O)O)c(C)n2C(=O)c1ccc(Cl)cc1 | 5.68% (inactive) | 
CNCCCC12CCC(c3ccccc31)c1ccccc12 | -3.61% (inactive) | 

SMILES | activity change, negative = inhibition | Potency
C[C@H]1c2cccc(O)c2C(O)=C2C(=O)[C@]3(O)C(O)=C(C(N)=O)C(=O)[C@@H](N(C)C)[C@@H]3[C@@H](O)[C@@H]21 | -3.1% (inactive) | 
C[C@](N)(Cc1ccc(O)c(O)c1)C(=O)O | 3.68% (inactive) | 
Nc1nc2c(ncn2COC(CO)CO)c(=O)[nH]1 | -2.11% (inactive) | 
NCCCCCC(=O)O | 2.26% (inactive) | 
CN1C2CCC1CC(OC(=O)C(CO)c1ccccc1)C2 (stereo not drawn) |  | inactive
COc1cc2c(c(OC)c1OC)-c1ccc(OC)c(=O)cc1[C@@H](NC(C)=O)CC2 | 4.77% (inactive) | 
CN(C)C(=O)C(CCN1CCC(O)(c2ccc(Cl)cc2)CC1)(c1ccccc1)c1ccccc1 |  | 26.1 µM (active)
O=C(c1ccc(F)cc1)C1CCN(CCn2c(=O)[nH]c3ccccc3c2=O)CC1 | -0.606% (inactive) | 
Cn1c(=O)c2[nH]cnc2n(C)c1=O | -3.5% (inactive) | 
CN1C(C(=O)Nc2ccccn2)=C(O)c2ccccc2S1(=O)=O | -0.351% (inactive) | 
Cc1cc(C(C)(C)C)cc(C)c1CC1=NCCN1 | 6.64% (inactive) | 
COC(=O)Nc1nc2ccc(C(=O)c3cccs3)cc2[nH]1 | 12.3% (inactive) | 
N[C@@H](Cc1c[nH]c2ccc(O)cc12)C(=O)O | 2.21% (inactive) | 
NCCS(=O)(=O)O | -2.35% (inactive) | 
CCOC(=O)C(C)(C)Oc1ccc(Cl)cc1 | 3.66% (inactive) | 
COc1cc2nc(N3CCN(C(=O)c4ccco4)CC3)nc(N)c2cc1OC | 4.46% (inactive) | 
CCc1cccc2c3c([nH]c12)C(CC)(CC(=O)O)OCC3 (stereo not drawn) | 0.426% (inactive) | 
